# From PubChem BioAssay AID1851 (National Center for Advancing Translational Sciences (NCATS), 2009)
# Values joined by “and” are separate entries in the source; they are usually repeats but may differ in a detail not shown here. Equal entries are not always repeated. The campaign covered roughly 16,000 compounds. About 5,700 (36%) were called active. About 24% were inconclusive and are not listed. The list shows a part of the results. Values without a mark were called inactive. Calls come from the whole dose curve; as a rule, active = well fitted curve in the direction sought with a large enough effect; inconclusive = small, poorly fitted or top-dose-only effect, or effect the other way; inactive = no such curve, though single readings can be large or run the other way. Square brackets hold non-standard residues; d marks the D form. Peptide text beside a SMILES is read from it.
# Target: Cytochrome P450 1A2 (Homo sapiens) (UniProt P05177)
# Assay: Cytochrome panel assay with activity outcomes
# Conditions: recombinant CYP, pro-luciferin dealkylation, luminescence, p450-cyp1a2; series mostly up to 57.1 µM; activity, negative = inhibition: at the top concentration
# % is set by controls: 0 for no effect and ±100 for the full control effect.
# Sequence of Cytochrome P450 1A2 (Homo sapiens) (P05177 whole entry, looked up): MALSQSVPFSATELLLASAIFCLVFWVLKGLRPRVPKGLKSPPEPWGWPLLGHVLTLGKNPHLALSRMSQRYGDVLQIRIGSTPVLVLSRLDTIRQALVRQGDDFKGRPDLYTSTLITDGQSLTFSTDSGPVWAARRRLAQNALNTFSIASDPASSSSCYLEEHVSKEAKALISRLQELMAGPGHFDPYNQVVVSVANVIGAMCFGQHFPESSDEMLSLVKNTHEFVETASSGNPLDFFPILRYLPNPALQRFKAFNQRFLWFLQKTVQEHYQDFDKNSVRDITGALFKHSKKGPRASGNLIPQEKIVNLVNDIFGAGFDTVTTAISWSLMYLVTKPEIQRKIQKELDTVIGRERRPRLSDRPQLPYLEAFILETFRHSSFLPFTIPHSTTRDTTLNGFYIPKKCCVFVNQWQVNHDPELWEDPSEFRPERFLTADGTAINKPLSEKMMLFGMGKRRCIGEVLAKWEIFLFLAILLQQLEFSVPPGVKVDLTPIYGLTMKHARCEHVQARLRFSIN
Structure (SMILES),"activity, negative = inhibition",AC50
Cc1ccc(NC(=O)CN(C)C(=O)CSc2n[nH]c(N)n2)cc1,8.75%,–
CC1(C)CC(NCc2ccc3c(c2)OCO3)CCO1 (stereo not given),-15.5%,–
NC(=O)[C@H]1CC2(CC(c3cccc(NC(=O)c4ccccc4)c3)=NO2)CN1C(=O)[C@H]1CCC(=O)N1 (stereo not given in full),-9.8%,–
CCOC(=O)C1=C(N)n2c(s/c(=C/c3ccccc3)c2=O)=C(C(=O)OCC)C1c1ccccc1 (stereo not given),-10.3%,–
O=C(Cn1ccc(=O)[nH]c1=O)Nc1ccc(C(=O)O)c(O)c1,-16.5% [at 2.29 µM],–
O=C(Cc1c[nH]c2ccccc12)OCC(=O)c1ccccc1,–,12.6 µM (active)
Cc1nc(-c2c(C(F)(F)F)noc2-c2ccc(O)cc2O)cs1,–,12.6 µM (active)
Cc1ccc2c(c1)N(CC(=O)NC1CCC(C)CC1)C(=O)CO2 (stereo not given),-8.38%,–
COC(=O)C(Cc1ccc(OC(=O)c2ccc(C(F)(F)F)cc2)cc1)N1Cc2ccccc2C1=O (stereo not given),-9.91%,–
O=c1c(-c2ccccc2)nc2cncnc2n1Cc1ccccc1Cl,–,2 µM (active)
O=[N+]([O-])c1ccc(-c2cnc(SCc3ccccc3Cl)[nH]2)cc1,–,6.31 µM (active)
C/C(CCC(=O)OC[C@@H]1O[C@H](C#Cc2ccccc2)C=C[C@@H]1Oc1ccc(C)cc1)=N/OC[C@@H](O)[C@H]1O[C@H]2OC(C)(C)O[C@H]2[C@@H]1O,2.38% [at 11.4 µM],–
CC(C)=NOC[C@@H](O)[C@@H]1O[C@@H]2OC(C)(C)O[C@@H]2[C@H]1O,-4.07% [at 11.4 µM],–
CN1CCc2c(cc(O)c(O)c2Cl)[C@H](c2cccc(Cl)c2)C1,-4.23%,–
O=C(c1cnccn1)N1CCC[C@@]2(CCN(c3cccc(-c4ccccc4)c3)C2)C1,–,25.1 µM (active)
O=C(N/N=C/c1ccc(Cl)cc1)Nc1ccccc1,–,10 µM (active)
CC(=O)c1cc(C#N)c(Oc2ccc(F)cc2)nc1C,–,2.24 µM (active)
COc1cccc(-c2ccc3ncnc(N(C)Cc4ccco4)c3c2)c1,–,1.26 µM (active)
CC(C)CNC(=O)O,-14.2% [at 11.4 µM],–
O=C(O)C/C(=C\c1ccccc1)C(=O)O,-13% [at 11.4 µM],–
CN(C)CCOC(=O)[C@@H](c1ccccc1)C1(O)CCCC1,-20.8% [at 25.6 µM],–
CCC(C)c1ccc(Nc2ncccc2C#N)cc1 (stereo not given),–,5.01 µM (active)
COc1cccc(-c2nccc(NCc3cccnc3)n2)c1,–,0.158 µM (active)
CC(CCc1ccccc1)NC(=O)C(=O)NCCO (stereo not given),-14%,–
COc1ccc(C(=O)c2c[nH]c(C(=O)NCc3cccs3)c2)cc1,-8.62%,–

Structure (SMILES),"activity, negative = inhibition",AC50
C=C1C(=O)C=C2CN(C(=O)c3ccccc3)[C@@](Cc3ccc(OC)cc3)(C(=O)OC)[C@@H]12,–,15.8 µM (active)
CCc1ccc(-c2cc(C(F)(F)F)n3nc(C(=O)Nc4cnn(Cc5ccccc5C)c4)cc3n2)s1,-8.63%,–
COc1ccc(O[C@H]2C=C[C@@H](c3ccccc3)O[C@H]2COC(=O)CC/C(C)=N/OCC[C@@H]2C=C[C@H](OC(C)=O)[C@H](COC(C)=O)O2)cc1,-2.16% [at 11.4 µM],–
CCC(=O)c1ccc2c(c1)N(CCCN(C)C)c1ccccc1S2,–,0.631 µM (active)
COc1ccc(C(=O)Nc2ccc(Cl)cn2)cc1Cl,–,0.631 µM (active)
O=C(C=C1SCCS1)/C=C/c1ccco1,–,11.2 µM (active)
COc1cccc(-c2nc(CS(=O)(=O)CC(=O)NCCCOC(C)C)c(C)o2)c1,-11.6%,–
Cc1c(NC(=S)N/N=C/c2ccc(O)cc2)c(=O)n(-c2ccccc2)n1C,-14.6%,–
COc1ccc(COc2ccsc2C(=O)Nc2ccc(Cl)c(Cl)c2)cc1,–,3.16 µM (active)
O=C(NCc1ccccc1)c1ccc(S(=O)(=O)N2CCCc3ccccc32)cc1,-9.75%,–
CO[C@@H]1COC(=O)[C@H](COCc2ccccc2)NC(=O)C/C=C\[C@@H](C)[C@H](OC)COC(=O)[C@H](COCc2ccccc2)NC(=O)C/C=C\[C@H]1C,-19.7% [at 11.4 µM],–
CCCCC/C=C\C[C@H](O)/C=C\c1cccc(C[C@H](O)CCCCO)n1,-3.33%,–
CCCc1nnc(SCC(=O)N2CCCCC2)n1CC1CCCO1 (stereo not given),0.426%,–
CCOC(=O)N/N=C1/C[C@@H](O)[C@@H](O)[C@@H]2[C@@H]3C(=O)N([C@@H](C)c4ccccc4)C(=O)[C@H]3CC[C@H]12,7.27% [at 11.4 µM],–
C=CCSc1nc(Oc2ccccc2)c2sccc2n1,–,2.51 µM (active)
O=C1c2ccccc2C(=O)N1Cc1cc(-c2ccccc2Cl)no1,–,0.794 µM (active)
COc1cccc(-c2nccc(NCc3ccc(OC)cc3OC)n2)c1,–,1 µM (active)
Cc1ccccc1C(=O)c1c[nH]c(C(=O)NCC2CCCO2)c1 (stereo not given),–,25.1 µM (active)
COCCN(C(=O)Nc1ccc(OC)cc1OC)C1CCN(C(C)=O)CC1,-16.2%,–
Cc1cccc(-c2nnc(SCc3ccccc3)o2)c1,–,14.1 µM (active)
CCOC(=O)c1sc(C)c(C(=O)NCC(C)(C)CN(C)C)c1N,-3.26%,–
CCCOc1ccc(/C=C/C(=O)Nc2ccc([N+](=O)[O-])cc2C)cc1OC,-5.77%,–
CC(=O)NNC(=O)C(O)(c1ccccc1)c1ccccc1,11.7%,–
CCN(c1ccccc1)S(=O)(=O)c1ccc(NC(=S)NC(=O)c2ccc(Br)o2)cc1,0.527%,–
CCOc1ccc(N2C(=O)/C(=C/c3cc(OC)c(OC)c(OC)c3)N(CC(=O)OC)C2=S)cc1,12.3%,–

Structure (SMILES),"activity, negative = inhibition",AC50
Clc1ccccc1CSc1nnc(-c2ccncc2)o1,–,0.794 µM (active)
COc1ccc2[nH]cc(CCNc3cc(-c4cccnc4)ncn3)c2c1,–,3.16 µM (active)
CC(C)Oc1ccc(C2CC(=O)NC3=C2C(=O)CCC3)cc1 (stereo not given),-14.5%,–
O=S(=O)(NCCCCCCc1ccccc1)c1cccc2c(Cl)cccc12,–,15.8 µM (active)
Cc1ccc(OCc2ccc(C(=O)Nc3nccs3)o2)cc1C,–,0.631 µM (active)
CCOc1ccc(C(=O)Nc2cnn(Cc3ccc(Cl)c(Cl)c3)c2)cc1,–,10 µM (active)
O=C(O)CCC(=O)N1CCc2cc(S(=O)(=O)NCc3cccs3)ccc21,-5.7%,–
O=C(CSc1nnc(CNc2ccc(F)cc2)o1)OC1CCCCC1,–,25.1 µM (active)
CN(Cc1ccccc1)S(=O)(=O)c1ccc(OCC(=O)N2CCOCC2)cc1,-10.9%,–
CC1CCN(CCc2nc3cc(NC(=O)NC4CCCCC4)ccc3n2C)CC1,3.24%,–
COc1ccc(S(=O)(=O)n2ccc(-c3cnc(-c4ccccc4)s3)n2)cc1,–,1.12 µM (active)
CN1CCN(c2ncc3nc(-c4cccs4)c(=O)n(Cc4cccs4)c3n2)CC1,–,15.8 µM (active)
O=C(O)c1ccccc1C(=O)NCc1ccc(F)cc1,–,5.01 µM (active)
CCCCN(C(=O)NC(=O)Nc1ccccc1OCC)S(C)(=O)=O,–,20 µM (active)
COC(=O)C(NS(=O)(=O)c1ccc(NC(C)=O)cc1)C(C)C (stereo not given),-19.1%,–
COCCn1c(=O)cnc2cnc(Oc3ccccc3)nc21,–,15.8 µM (active)
CC(=O)NCCNc1cc(-c2ccccc2C)ncn1,–,15.8 µM (active)
COc1cc(/C=C(/NC(=O)c2ccccc2)C(=O)Nc2ccccc2)c([N+](=O)[O-])cc1OC,-9.31%,–
CSc1nc(C)c(CCOC(=O)c2cccc(C)c2)c(=O)[nH]1,-10.3%,–
CSCC[C@H](C=O)NC(=O)[C@H](CC(C)C)NC(=O)[C@H](CC(C)C)NC(C)=O (Ac-Leu-Leu-[dM]-aldehyde),-11.3%,–
COc1ccc2c(OC)c3ccoc3nc2c1OC,–,0.0794 µM (active)
Cc1ccc(S(=O)(=O)n2ccc(-c3cccc(OCc4c(F)cccc4Cl)c3)n2)cc1,-3.21%,–
CCNC(=S)NNC(=O)Cc1ccccc1,9.81%,–
COc1ccc(O[C@H]2C=C[C@@H](c3ccccc3)O[C@H]2COC(=O)N2CCCCC2)cc1,-4.44% [at 11.4 µM],–
Cc1cnc(CNc2cc(-c3cccc(C#N)c3)ncn2)cn1,–,15.8 µM (active)

Structure (SMILES),"activity, negative = inhibition",AC50
Cc1ccc(CNC(=O)C2CC(c3ccccc3[N+](=O)[O-])=NO2)o1 (stereo not given),–,6.31 µM (active)
COc1cccc(-c2cc(NCCc3c[nH]c4ccc(OC)cc34)ncn2)c1,–,0.794 µM (active)
CS(=O)(=O)c1ccc([C@H](O)[C@H](CO)NC(=O)C(Cl)Cl)cc1,-1.73% [at 25.6 µM],–
CC(C)=CCC/C(C)=C/CO/N=C1/C[C@@H](O)[C@@H](O)[C@@H]2[C@@H]3C(=O)N(C(C)(C)C)C(=O)[C@H]3CC[C@H]12,-9.03% [at 11.4 µM],–
Nc1cccc2cc(S(=O)(=O)Nc3ccc(C(=O)O)cc3)ccc12,2.54% [at 11.4 µM],–
Cc1ccccc1Cn1nc(C)c(NC(=O)c2sc3ccccc3c2Cl)c1C,–,2.24 µM (active)
COc1cccc(-c2nccc(NCc3cnc(C)cn3)n2)c1,–,0.501 µM (active)
C[C@@H](C(=O)O)c1ccc(C[C@@H]2CCCC2=O)cc1,-6.14%,–
CSc1nc2c(c(C(F)(F)F)n1)CC(C)CC2 (stereo not given),–,25.1 µM (active)
CC(=O)c1ccc(-n2c(CCC(=O)O)ccc2-c2cccs2)cc1,–,14.1 µM (active)
CC(C)NC(=O)N1CCC2(CC1)CCN(S(C)(=O)=O)CC2,-8.96%,–
Cc1n[nH]c(=O)nc1NCc1ccccc1Cl,-20%,–
CC(=O)Nc1c(C)nn(-c2ccc(C)c(C)c2)c1C,–,14.1 µM (active)
C/C(Cl)=C/CSc1nnc2n(N)c(=O)c3ccccc3n12,–,11.2 µM (active)
CC1CCN(C(=O)c2ccc(COc3ccccc3Cl)o2)CC1,–,3.16 µM (active)
CCN1C(=O)CC(N2CCN(CC(=O)NC(C)C)CC2)C1=O (stereo not given),6.61%,–
Cc1ccc(N(C(=O)C(F)(F)F)C(C(=O)NC2CCCCC2)c2cccs2)cc1C (stereo not given),6.29%,–
O=C(CCn1nc(-c2ccc(Cl)cc2)c2ccccc2c1=O)NCCN1CCOCC1,-17.2%,–
COCC(=O)N1CCC2(CCCN(Cc3nccs3)C2)CC1,2.83%,–
Nc1ccccc1C#Cc1ccccc1,–,501 nM (active) and 1.58 µM (active)
Cn1nc(C(F)(F)F)c(/C=N/OC(=O)c2ccccc2Cl)c1SCc1ccc(Cl)cc1,–,2.82 µM (active)
O=S(=O)(O)C1CCNCC1,7.71%,–
O=C(CSc1ncccn1)Nc1ccc(S(=O)(=O)N2CCCCC2)cc1,-4.34%,–
CC(C)=CCC/C(C)=C/CO/N=C1/C[C@@H](O)[C@@H](O)[C@@H]2[C@@H]3C(=O)N(Cc4ccc5c(c4)OCO5)C(=O)[C@H]3CC[C@H]12,-9.49% [at 11.4 µM],–
COc1cccc(-c2nc(NCCc3c[nH]c4ccc(OC)cc34)c3ccccc3n2)c1,–,1.58 µM (active)
